In PubChem BioAssay AID743315 (Broad Institute, 2014):
Potency and affinity values are given separately. The source made the active and inactive calls.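 How the source made its calls: active means cell killing, with a fitted active concentration at or below twice the top valid dose tested; inconclusive means flat curve with moderate cell loss, or an unreliable fit; inactive means effect in the rising direction, plus the rest.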

Experiment: loss of HEK293T viability via ATP – cell-based, plate reader, dry powder, set 10, cytotoxicity control, dose response (AID 743315)
Conditions: CellTiter-Glo ATP luminescence, 72 h; series mostly up to 26 µM

Row | SMILES | outcome
1 | Cc1ccc(C(C)C)c(OCCn2c(CO)nc3ccccc32)c1 | inactive
2 | Cc1ccc2c(c1)[nH]c(=S)n2CCOc1ccccc1 | inactive
3 | c1ccc(OCCn2cnc3ccccc32)cc1 | inactive
4 | CC(C)c1ccccc1NCCn1c(=S)[nH]c2ccccc21 | inactive
5 | Cc1ccc(C)c(OCCn2c(=S)[nH]c3ccccc32)c1 | inactive
6 | Fc1ccccc1OCCn1c(=S)[nH]c2ccccc21 | inactive
7 | Cc1ccc(OCCn2c(=S)[nH]c3ccccc32)c(C)c1 | inactive
8 | CC(C)c1ccccc1OCCn1c(=S)[nH]c2ccccc21 | inactive
9 | S=c1[nH]c2ccccc2n1CCOc1ccccc1Cl | inactive
10 | Cc1ccc(C(C)C)c(OCCn2c(=S)[nH]c3ccc(F)cc32)c1 | inactive
11 | Cc1ccc(OCCn2c(=S)[nH]c3ccccc32)cc1 | inactive
12 | Cc1ccc(C(C)C)c(OCCn2c(=S)[nH]c3ccccc32)c1 | inactive
13 | Cc1ccc(OCCn2cnc3ccccc32)cc1 | inactive
14 | Fc1cccc(OCCn2c(=S)[nH]c3ccccc32)c1 | inactive
15 | Cc1cccc(OCCn2c(=S)[nH]c3ccccc32)c1 | inactive
16 | S=c1[nH]c2ccccc2n1CCOc1ccccc1 | inactive
17 | CC(C)(C)c1ccccc1OCCn1c(=S)[nH]c2ccccc21 | inactive
18 | S=c1[nH]c2ccccc2n1CCOc1ccc(Cl)cc1 | inactive
19 | Fc1cccc2c1[nH]c(=S)n2CCOc1ccccc1 | inactive
20 | Cc1cccc(OCCn2c(=S)[nH]c3c(F)cccc32)c1 | inactive
21 | Cc1ccccc1OCCn1c(=S)[nH]c2ccccc21 | inactive
22 | S=c1[nH]c2cc(Cl)ccc2n1CCOc1ccccc1 | inactive
23 | Fc1ccc2[nH]c(=S)n(CCOc3ccccc3)c2c1 | inactive
24 | COCc1nc2ccccc2n1CCOc1ccc(C(C)(C)C)cc1 | inactive
